High-throughput results (PubChem)
The list is not random: actives were taken first. Their share in the collection is about 2.1%.
TDP43 rescue: qHTS of TDP-43 Inhibitors; TDP-43 expressing yeast growth rescue, BacTiter-Glo, 24 h; Potency, µM (doses to about 46.1 µM), most hits filed as activators; 1.8% of 410,000 active; AID 652104, 2013; also: nearly all actives have a fitted effect of over 50% in size
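Readout is BacTiter-Glo luminescence of cell growth, so inhibitors register as activators. TDP-43-expressing yeast at OD600=0.02 in galactose medium, after raffinose pregrowth to mid-log, were incubated with compound for 24 hr at 30 deg C.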
Abeta rescue: qHTS for compounds that reverse cellular toxicity of Amyloid beta (A-beta) peptide in yeast: Primary Screen | 0.063% of 410,000 active | yeast expressing A-beta42, growth rescue, OD600, 48 h; response scale: 0% DMSO, 100% iron-clioquinol control | Potency, µM (top dose mostly 46.1 µM), most hits filed as activators; also: nearly all actives have a fitted effect of over 55% in size
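Yeast growth medium received pinned compounds, then yeast cells expressing toxic A-beta were added; plates incubated at 30 C for 48 hr. Growth read as absorbance at 600 nm, normalized to DMSO and equimolar FeCl3 plus clioquinol controls.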
FUS yeast rescue: qHTS for Suppressors of FUS Proteinopathy: Primary screen using FUS-linked yeast assay; AID 1347120, 2019; S. cerevisiae FUS-expressing, growth rescue, OD600, 24 h; Potency, µM (top dose mostly 76.6 µM), usual class: activators; 0.24% of 390,000 active; also: nearly all actives have a fitted effect of over 55% in size
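Restored growth of FUS-toxic S. cerevisiae, read as 600 nm absorbance after 24 h at 30C in galactose medium (starting OD 0.005). Controls CP55940 and DMSO.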
aSyn yeast inh: qHTS of alpha-syn Inhibitors. Yeast expressing alpha-synuclein, growth rescue, BacTiter-Glo, 24 h. Potency, µM (top dose mostly 46.1 µM), most hits filed as activators. 0.14% of 370,000 active. AID 652106, 2013; also: nearly all actives have a fitted effect of over 65% in size
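Galactose-induced alpha-syn yeast (OD600=0.02, raffinose-pregrown) + pinned cpd, 24 hr, 30 deg C; growth by BacTiter-Glo luminescence. Growth restoration scores as activation.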
Large screens that a line does not name were inactive; ! = a repeat was not active. Calls follow the shape of the dose curve; as a rule, active = well fitted curve in the direction sought with a large enough effect; inconclusive = small, poorly fitted or top-dose-only effect, or another doubt; inactive = no such curve, though single readings can be large; an effect the other way counts as inactive or inconclusive.

O=C(/C=C/c1ccccc1Cl)Nc1nc(-c2cccs2)ns1	none (no result: aSyn yeast inh)
COc1cc(/C=N/N2CCOCC2)ccc1OCc1ccccc1	none
Cc1nn(C(C)C(=O)N2CCN(c3ccccn3)CC2)c(=O)c2cc3occc3n12 (stereo not drawn)	none
O=S(=O)(c1ccc(Cl)cc1)N1CCN(c2nc(-c3ccc(F)cc3)nc3cc(Cl)ccc23)CC1	none (no result: TDP43 rescue, Abeta rescue, FUS yeast rescue)
Cc1ccc(S(=O)(=O)Nc2cccc(-c3ccc(N4CCCCCC4)nn3)c2)cc1C	FUS yeast rescue 22µM (no result: Abeta rescue)
COc1ccc2c(c1)c1c(c(=O)n(-c3ccc(C)cc3)c(=O)n1CC(=O)Nc1cc(C)ccc1C)n2C	none (no result: aSyn yeast inh)
O=C(NC1CCCCN(Cc2cccc(Cl)c2)C1=O)c1ccc(COc2ccccc2)cc1 (stereo not drawn)	none (no result: TDP43 rescue, Abeta rescue, aSyn yeast inh)
Cc1ccc2nc(NC(=O)CCn3cccc3)sc2c1	none
Cc1csc(NC(=O)c2cc3c(s2)CCCCC3)n1	none
O=C(Nc1nc2c(ccc3ccccc32)s1)c1ccco1	TDP43 rescue 5.62µM, FUS yeast rescue inconclusive
Cc1cccc(Nc2nc(N)c([N+](=O)[O-])c(N3CC(C)CC(C)C3)n2)c1 (stereo not drawn)	none
Nc1nc2ccc(O)cc2s1	none (no result: FUS yeast rescue)
CCOC(=O)c1c(C)[nH]c(O)c1C=Nc1ccc(C(F)(F)F)cc1	TDP43 rescue 3.2µM
COc1cccc(Cc2nc3ccccc3nc2SCC(=O)N2CCN(c3ccccc3)CC2)c1	none (no result: aSyn yeast inh)
Cc1ccc2nc(NC(=O)CSc3nccn3Cc3ccc(F)cc3)sc2c1	TDP43 rescue 22µM, Abeta rescue inconclusive, aSyn yeast inh inconclusive
CCCCN(C)C(=O)c1sc(=O)n(Cc2ccc(Cl)c(Cl)c2)c1C	TDP43 rescue 25µM, aSyn yeast inh inconclusive
COc1ccc2c(CNCCc3ccccc3OC)c(C(=O)O)n(Cc3ccc(F)cc3Cl)c2c1	FUS yeast rescue inconclusive (no result: aSyn yeast inh)
COc1cccc(C(NC(C)=O)c2nc(/C=C/c3ccccc3)cs2)c1 (stereo not drawn)	TDP43 rescue inconclusive, FUS yeast rescue inconclusive
O=C(NCCN1CCC(Cc2ccccc2)CC1)C1CCCN(S(=O)(=O)c2ccccc2)C1 (stereo not drawn)	none (no result: TDP43 rescue, Abeta rescue, aSyn yeast inh)
COC(=O)[C@]12C[C@H](CC(=O)N3CCCCC3)C(=O)N(Cc3ccco3)C1=C[C@H](COCc1ccccc1)O[C@@H]2C	none (no result: TDP43 rescue, Abeta rescue, aSyn yeast inh)
CCC(C(=O)Nc1cc(OC)cc(OC)c1)n1nc(-c2ccc(C)c(C)c2)ccc1=O (stereo not drawn)	TDP43 rescue 28µM, Abeta rescue inconclusive, FUS yeast rescue inconclusive (no result: aSyn yeast inh)
O=C(N/N=C/c1cc(Cl)ccc1O)c1ccc(Br)cc1	FUS yeast rescue inconclusive
COc1ccc2c(c1)C(=O)CC(c1ccc3c(c1)OCCO3)O2 (stereo not drawn)	TDP43 rescue 11.2µM
O=C(NCc1cccc(Cl)c1)c1cccc2c(-c3cccnc3)coc12	TDP43 rescue 18µM, FUS yeast rescue inconclusive
CC(C)Cc1ccc(CN2C(C(C)C)C(=O)N(Cc3cn(CCC4OCCO4)nn3)CCS2(=O)=O)cc1 (stereo not drawn)	TDP43 rescue 11µM, FUS yeast rescue inconclusive
CCc1ccc(NC(=O)CSc2nccn2-c2ccc(F)cc2)cc1	TDP43 rescue 16µM, Abeta rescue inconclusive (no result: aSyn yeast inh)
CC(NCc1ccco1)C(=O)N1CCCC1 (stereo not drawn)	none (no result: TDP43 rescue, Abeta rescue, aSyn yeast inh)
O=[N+]([O-])c1nn(-c2ccc(Cl)cc2)n(O)c1=NCc1cccnc1	TDP43 rescue 13µM (no result: FUS yeast rescue)
O=c1[nH][nH]c2c1[C@H](c1ccc(Cl)cc1)O[C@H](C1CCCC1)C2	TDP43 rescue 17.8µM
CSc1ccccc1NC(=O)COc1ccc(Cl)cc1C	TDP43 rescue 16µM (no result: FUS yeast rescue)
Cc1cccc(NC(=O)c2ccc([N+](=O)[O-])s2)c1C	TDP43 rescue 11µM, Abeta rescue inconclusive
CC(=O)N(c1ccc2oc(=O)sc2c1)S(=O)(=O)c1cccs1	FUS yeast rescue 28µM
CCC(C)S(=O)(=O)c1oc(-c2cccs2)nc1S(=O)(=O)c1ccccc1 (stereo not drawn)	TDP43 rescue 11µM (no result: aSyn yeast inh)
COc1ccccc1Cc1c(C2CCCCC2)nc2ccc(Br)cn12	TDP43 rescue 13µM
COc1ccccc1N1CCN(C(=O)c2cc(=O)c3c(C)cc(C)cc3o2)CC1	TDP43 rescue 25µM
C=CCN=c1scc(-c2ccc(F)cc2)n1/N=C/c1ccccn1	TDP43 rescue inconclusive, Abeta rescue inconclusive
CC[C@H]1OC(=O)[C@H](C)[C@@H](O[C@H]2C[C@@](C)(OC)[C@@H](O)[C@H](C)O2)C(C)[C@@H](O[C@@H]2O[C@H](C)C[C@H](N(C)C)[C@H]2O)[C@](C)(O)C[C@@H](C)CN(C)[C@H](C)[C@@H](O)[C@]1(C)O (stereo partly drawn)	none (no result: TDP43 rescue, Abeta rescue, aSyn yeast inh)
Cc1nc(NC(=O)c2c(-c3ccccc3)c(-c3ccccc3)nn(C)c2=O)sc1C	none (no result: aSyn yeast inh)
O=C(CCCc1ccccc1)NC1CC(=O)N(c2ccc(Cl)cc2)C1 (stereo not drawn)	TDP43 rescue inconclusive (no result: aSyn yeast inh)
COc1cc(NC(=S)NCCN2CCOCC2)cc(OC)c1OC	Abeta rescue 25µM
Cc1ccc(-c2csc3ncnc(Sc4nnnn4C4CC4)c23)cc1	none (no result: TDP43 rescue, Abeta rescue, FUS yeast rescue)
Cc1cccc(-n2nnnc2S(C)(=O)=O)c1	TDP43 rescue 18µM (no result: aSyn yeast inh)
COc1cc(NC(=O)C2CC(c3c(F)cccc3Cl)=NO2)cc(OC)c1OC (stereo not drawn)	none
COc1ccc(C(C)(O)c2nc(-c3ccc(OC)c(OC)c3)cs2)cc1 (stereo not drawn)	TDP43 rescue inconclusive
Cc1cccc(C)c1OCc1cccc(C2Nc3ccccc3C(=O)N2Cc2ccco2)c1 (stereo not drawn)	none (no result: TDP43 rescue, Abeta rescue, aSyn yeast inh)
COc1ccc(CCNC(=O)c2cc3sccc3n2Cc2ccc(Cl)cc2)cc1OC	none (no result: aSyn yeast inh)
O=C(NCCCc1ccccc1)OC1CCC12CCC(c1ccccc1)CC2 (stereo not drawn)	none (no result: TDP43 rescue, Abeta rescue, aSyn yeast inh)
COc1ccc(-c2nc3ccc(NC(C)=O)cc3c(=O)n2Cc2ccccc2)cc1COc1ccc(NC(C)=O)cc1	none (no result: TDP43 rescue, Abeta rescue, FUS yeast rescue)
Cc1ccc(SCc2ccc(C(=O)Nc3nccs3)o2)cc1	TDP43 rescue 13µM, Abeta rescue inconclusive
CC(=O)c1cccc(NC(=O)c2ccc([N+](=O)[O-])o2)c1	TDP43 rescue inconclusive
OC(c1ccc(F)c(F)c1)c1nc(-c2ccc3c(c2)OCO3)cs1 (stereo not drawn)	TDP43 rescue 22µM, aSyn yeast inh inconclusive
COc1cccc(NC(=O)c2cc(-c3ccccn3)nc3ccccc23)c1	TDP43 rescue 25µM (no result: FUS yeast rescue)
CCN(Cc1ccc(Cl)s1)C(=O)c1cccc(OCc2c(C)noc2C)c1	TDP43 rescue 35µM (no result: FUS yeast rescue)
COc1ccc(S(=O)(=O)NCc2cccn2Cc2cccc(C)c2)cc1OC	TDP43 rescue 35µM (no result: aSyn yeast inh)
Cc1cc(SCC(=O)OCC(=O)N2CCN(C(=O)c3ccco3)CC2)c(C)cc1Br	none
Cc1ccc(C)c(-c2ccc(=O)n(Cc3ccc(F)cc3Cl)n2)c1	TDP43 rescue 22µM!, FUS yeast rescue inconclusive, aSyn yeast inh inconclusive
CCCC[C@@H](CCCc1ccc(F)cc1)CCC(=O)N(c1ccccc1)c1ccccc1	none (no result: TDP43 rescue, Abeta rescue, aSyn yeast inh)
Cc1ccc2c(c1)C(=O)CC(c1ccc3c(c1)OCCO3)O2 (stereo not drawn)	TDP43 rescue 11.2µM
CCC(C(=O)Nc1cc(F)ccc1F)n1nc(-c2cc(C)ccc2C)ccc1=O (stereo not drawn)	TDP43 rescue 22µM (no result: aSyn yeast inh)
O=C(CCc1c[nH]c2ccccc12)OCc1cccc([N+](=O)[O-])c1	TDP43 rescue inconclusive, Abeta rescue 11µM
CCc1ccc(OCC(=O)NNC(=O)c2cnccn2)c(Br)c1	TDP43 rescue 25µM, Abeta rescue 25µM, aSyn yeast inh inconclusive
CCOC(=O)c1sc(NC(=O)c2c(-c3ccccc3)c(-c3ccccc3)nn(C)c2=O)nc1C	TDP43 rescue 15.8µM, FUS yeast rescue inconclusive (no result: aSyn yeast inh)
O=Cc1ccc(CS)cc1	none (no result: TDP43 rescue, Abeta rescue, FUS yeast rescue)
